Most compounds without a hit are left out; they make up all but 4% or so of the library.
CF NFkB block = cystic fibrosis NF-kB activation inhibition | KKLEB NF-kB-GFP reporter, PAF-induced, GFP fluorescence overnight | AID 588850 | inhibition, % at 5 µM | 360,000 tested, 0.86% active;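 active = at least 50% inhibition at 5 µM, scaled per plate between neutral and stimulator controls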;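 also: PAF is a Pseudomonas aeruginosa culture filtrate used as stimulus; plate controls were PAF-stimulated DMSO wells for no effect and unstimulated DMSO wells for full effect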
TWEAK Fn14 block = blocks TWEAK-Fn14 interaction in a reporter cell assay | TWEAK-stimulated Fn14 reporter cells, luciferase luminescence, 8 h | inhibition, % at 10 µM | 360,000 tested, 2% active; in the data active = inhibition above about 50%
HIF-2a block = HIF-2a inhibition | inhibition, % at 18.8 µM | 786-0 RCC cells HIF-2a reporter, luciferase luminescence, overnight | 360,000 tested, 0.72% active;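 active = inhibition of the luminescence signal of 40% or more relative to plate controls, in a single-dose primary screen at 18.75 µM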
Peg3 promoter = reduces Peg3 promoter-driven luciferase expression in HeLa | HeLa PEG-Prom luciferase reporter, luminescence, overnight | inhibition, % at 20 µM | 360,000 tested, 1.7% active | AID 588405;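 active = inhibition of at least 50% at 20 µM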
TROY signal inh = inhibitors of TROY-dependent NF-kB signaling; AID 1347056; Q293 LMP1-TROYcd NF-kB luciferase reporter, 4 h; 360,000 tested, 0.98% active; inhibition, % at 10 µM;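 active = compounds whose plate-normalised and pattern-corrected inhibition of the luciferase reporter signal at the single screening dose is 50% or more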
KKLEB cytotox = CF airway cell cytotoxicity counter-screen. KKLEB CF airway cells viability, ATPlite luminescence, overnight; stronger effect = lower value; cells stimulated with P. aeruginosa culture filtrate. activity change (cytotoxicity), % at 5 µM. 360,000 tested, 0.36% active;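 active = corrected activity change at or below -50% at 5 µM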
* marks the source's active call; other numbers are inactive results; . = no result given.

SMILES	CF NFkB block	TWEAK Fn14 block	HIF-2a block	Peg3 promoter	TROY signal inh	KKLEB cytotox
NC(Cc1ccccc1)c1csc(Nc2ccccn2)n1 (stereo not given)	-7.6	-34.8	-131.7	-168.9	-37.9	7.0
O=C(c1ccc(Cl)cc1)C1CCCN(C2CCSCC2)C1 (stereo not given)	-0.5	-2.7	10.2	14.3	-11.7	-8.8
Clc1cccc(N2Cc3cc(-c4ccccc4)ccc3-n3nncc3C2)c1	48.2	49.9	11.4	101.1*	-14.3	-36.2
CCOC(=O)c1c(N)n(CCN2CCCCC2)c2nc3ccccc3nc12	-26.4	-11.3	5.4	21.2	3.4	1.5
ClCCN(CCCl)c1ccc(-n2cnc3c(Cl)ncnc32)cc1	30.2	74.9*	36.4	103.9*	35.6	-2.6
CCc1ccc(N2C(=O)NC(=O)/C(=C/c3cccn3CCOc3ccc(C(C)CC)cc3)C2=O)cc1 (stereo not given)	-20.9	64.5*	2.4	-147.3	40.7	-9.3
Cc1ccc(S(=O)(=O)NC(Cc2cnc[nH]2)C(=O)O)cc1 (stereo not given)	1.0	-23.2	13.3	21.3	9.6	10.8
CCOC(=O)[C@]12Cc3cc(OC)ccc3[C@H]1N(Cc1ccccc1)C(=O)c1ccccc12	6.4	6.9	5.0	16.5	-6.7	6.5
CSCCC(c1nnnn1-c1ccc2c(c1)OCCO2)N1CCC(n2c(=O)[nH]c3ccccc32)CC1 (stereo not given)	86.2*	26.3	-2.4	74.7*	27.2	-83.7*
O=C(C[N+]12CCC(CC1)C(C(O)(c1ccccc1)c1ccccc1)C2)c1ccc(Br)cc1 (stereo not given)	-1.1	8.0	-0.3	-4.1	-15.9	-0.6
CN(Cc1cccc(-c2ccncc2)c1)C(=O)Oc1ccccc1Cl	.	74.8*	-32.2	.	48.5	.
Oc1cc2c(cc1CN1CCN(c3ccccc3F)CC1)OCO2	11.3	15.2	2.9	11.8	-2.3	5.2
CC(O)C1C=CC=CC(=O)OC2CC3OC4C5OC5(C)C(O)CC4(COC(=O)C(O)C(C)CCO1)C2(C)C31CO1 (stereo not given)	83.0*	99.0*	65.7*	104.9*	85.6*	-13.4
COC(=O)C1=C(c2ccc(OC(F)(F)F)cc2)C[C@@H]2CC[C@H]1N2C(=O)NCCc1ccccc1	22.3	17.5	10.8	-0.7	-4.1	-5.4
Brc1ccc2c(c1)CN(CC1CCCCC1)Cc1cnnn1-2	-44.1	5.8	-1.1	-4.3	2.8	-17.2
CC1CCN(C(CC(=O)c2ccccc2)C(=O)c2ccccc2)CC1 (stereo not given)	39.9	6.9	-143.1	104.7*	-46.0	-14.2
O=C(Cc1ccccc1)OC(COCc1ccccc1)CN1CCOCC1 (stereo not given)	2.4	0.7	1.5	-3.7	-6.9	-1.1
CCc1ccc(N2C(=O)NC(=O)/C(=C/c3cccn3CCOc3ccc(C)cc3)C2=O)cc1	-27.1	0.0	3.8	-18.9	-94.4	11.4
Oc1ccc(/C=N/NP(=S)(c2ccccc2)c2ccccc2)c(O)c1O	-26.5	42.5	11.6	13.4	-46.7	12.2
N#CC(C#N)=C(C#N)c1ccc(Nc2ccccc2)cc1	52.7*	33.2	10.7	31.9	-30.0	-14.2
CCCCNC(=O)c1c(N)n(Cc2ccc3c(c2)OCO3)c2nc3ccccc3nc12	-7.3	51.2*	1.5	19.0	59.5*	8.6
CCOc1c(Cl)cc(CNCCc2c[nH]c3ccccc23)cc1OC	18.1	-13.3	-0.5	59.5*	22.9	-8.3
CCOC(=O)[C@]12Cc3ccccc3[C@H]1N(C(C)C)C(=O)c1ccccc12	.	21.9	31.1	.	16.9	.
COc1cc(C(=O)Nc2ccc(Br)cc2C(=O)c2ccccc2Cl)cc(OC)c1OC	23.7	21.4	22.9	-11.6	-0.1	-50.5*
C=C1C(=O)O[C@@H]2C[C@@H](C)[C@@H]3C=CC(=O)[C@@]3(C)[C@@H](OC(=O)CC(=O)O[C@H]3[C@@H]4C(=C)C(=O)O[C@@H]4C[C@@H](C)[C@@H]4C=CC(=O)[C@]43C)[C@H]12	80.5*	105.3*	97.4*	105.1*	89.3*	-36.6
SMILES	CF NFkB block	TWEAK Fn14 block	HIF-2a block	Peg3 promoter	TROY signal inh	KKLEB cytotox
COc1ccc(NP2(=O)NCCCN2)cc1	5.3	-1.3	-1.0	-4.8	-2.3	10.6
CC(=O)OC1CC(OC2C(O)CC(OC3C(O)CC(OC4CCC5(C)C(CCC6C5CC(O)C5(C)C(C7=CC(=O)OC7)CCC65O)C4)OC3C)OC2C)OC(C)C1OC1OC(CO)C(O)C(O)C1O (stereo not given)	86.5*	78.3*	87.2*	94.7*	36.2	-48.1
Cc1ccccc1-[n+]1c(-c2ccccc2)cc(-c2ccccc2)cc1-c1ccccc1	37.0	88.6*	-6.6	37.5	63.3*	-6.5
O=C(O)CC1OCC=C2CN3CCC45C6=CC(=O)C(=O)C([N+](=O)[O-])=C6NC4C1C2CC35 (stereo not given)	6.5	21.1	25.0	2.6	18.4	8.4
c1ccc(CN2COC3CCCCCC32)cc1 (stereo not given)	-14.4	4.1	7.7	-7.5	55.0*	-12.3
Fc1cccc(-c2ccc3c(c2)CNCc2cnnn2-3)c1	-13.7	-23.3	-62.8	-85.4	-5.1	2.6
CC(C)c1oc(=O)cc2c1[C@@H](O)[C@H]1OC(=O)[C@@]3(C)C[C@@H](O)[C@@H](O)[C@@]2(C)C13 (stereo not given in full)	18.5	87.6*	38.8	90.7*	38.4	1.8
CC(=O)OC1CC2OC3C=C(C)CCC3(C)C1(C)C21CO1 (stereo not given)	93.4*	98.1*	71.9*	107.8*	83.7*	-19.2
COc1ccc(Cn2c(N)c(C(=O)NCc3ccco3)c3nc4ccccc4nc32)cc1OC	15.3	18.9	15.0	31.8	66.6*	-20.9
CC(=O)C1CCC2C3CCC4CC(O)CCC4(C)C3CCC12C (stereo not given)	-10.2	-27.9	13.0	10.4	0.1	18.5
Oc1c(Br)cc(Br)cc1Br	-8.4	6.2	1.4	1.7	14.4	2.9
CCCc1nc2ccc(Br)cc2c(=O)n1-c1ccc([N+](=O)[O-])c(C(F)(F)F)c1	43.4	45.8	-6.6	55.1*	46.7	-20.6
O=C(Nc1cccc(C(F)(F)F)c1)OC1CN2CCC1CC2 (stereo not given)	-4.3	5.2	12.0	19.5	3.0	-2.0
CC(C)=CCc1c(O)cc2c(c1O)C(=O)CC(c1ccc(O)cc1)O2 (stereo not given)	7.6	35.5	-41.1	3.4	51.9*	-10.1
OCC[N+]12CCC(CC1)C(C(O)(c1ccccc1)c1ccccc1)C2 (stereo not given)	-2.8	-19.6	12.4	2.4	54.4*	8.8
CC(C)CCC1(CN2CCCC2=O)C(=O)NC(=O)NC1=O	9.7	4.2	-17.2	-42.8	30.6	-5.8
COc1ccc(-n2nnnc2C(c2ccnc3ccccc23)N2CCC(n3c(=O)[nH]c4ccccc43)CC2)cc1 (stereo not given)	13.2	-8.1	17.5	25.1	10.2	-5.5
C=CCn1c(O)c(Cc2ccc(OCC)cc2)c(=O)[nH]c1=O	-8.0	1.5	13.3	-14.0	10.5	3.9

Compound activity from PubChem BioAssay.
